Assay results: PubChem BioAssay (EPA / NIEHS)
Several values for one entry are separate records, joined by “and”; a condition that tells them apart may be missing. Identical values can stand only once. Activity calls are given as the source filed them. The calls were made as follows: active = hit-call score of the fitted dose curve at least 0.9, where 1 is the maximum; inactive = score below 0.9.

Columns and labels:
[1] = ATG_NFI_CIS: Attagene CIS-FACTORIAL HepG2 Assay for human Nuclear Factor I (NFI) (AID 2282989); details: HepG2 cis-regulatory reporter, NFI response element transcription; actives raise or lower the signal
Outline: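 Read-out: reporter mRNA via RT-PCR plus capillary electrophoresis with fluorescence detection. Transiently transfected HepG2 (endogenous TF activity on cis promoters), 24 h compound exposure; gain or loss of signal fitted against DMSO.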

[2] = target: Myc proto-oncogene protein (Homo sapiens) (UniProt P01106); test: ATG_Myc_CIS: Attagene CIS-FACTORIAL HepG2 Assay for human Myelocytomatosis (Myc) Proto-Oncogene Transcription Factor (AID 2282990); details: HepG2, Attagene cis-reporter transcription factor activity; actives raise or lower the signal
Outline: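 Read-out: fluorescent reporter mRNA fragments resolved by capillary electrophoresis after RT-PCR. Human HepG2 liver cells carried transfected cis-element reporter units and were dosed for 24 h. Gain or loss of signal fitted relative to DMSO baseline.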

[3] = ATG_Oct_MLP_CIS: Attagene CIS-FACTORIAL HepG2 Assay for human Octamer-Binding Transcription Factor (Oct) (AID 2282993); details: HepG2 Attagene cis-factorial Oct reporter, mRNA; actives raise or lower the signal
Outline: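 Read-out: reporter mRNA via RT-PCR plus capillary electrophoresis of 6-FAM-labelled fragments. Transiently transfected HepG2, 24 h exposure, endogenous TF activity on cis elements. Gain or loss of signal fitted relative to DMSO.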

[4] = target: Cellular tumor antigen p53 (Homo sapiens) (UniProt P04637); test: ATG_p53_CIS: Attagene CIS-FACTORIAL HepG2 Assay for human p53 Transcription Factor (AID 2282994); details: HepG2 p53 cis-element reporter, Attagene mRNA; actives raise or lower the signal
Outline: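 Read-out: reporter mRNA by RT-PCR plus capillary electrophoresis with fluorescence detection. Human HepG2 liver cells carried transfected multi-reporter cis-element constructs, dosed 24 h. Gain or loss of signal fitted bidirectionally against DMSO control.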

[5] = ATG_NRF2_ARE_CIS: Attagene CIS-FACTORIAL HepG2 Assay for human Nuclear Factor Erythroid 2 Related Factor 2 (NFR2) response to Antioxidant Response Elements (ARE) (AID 2282992); details: HepG2 Attagene ARE/NRF2 reporter, transcription factor activity; actives raise or lower the signal;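 as to AC50: reporter mRNA level measured by RT-PCR and capillary electrophoresis fluorescence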
Outline: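 Readout: reporter mRNA quantified by RT-PCR plus FAM-labelled primer extension, HpaI digestion and capillary electrophoresis, 24 h after dosing transfected HepG2 cells. Gain or loss of signal is fitted bidirectionally against DMSO baseline.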

[6] = BSK_3C_TissueFactor: BioMAP Diversity Plus: 3C Assay for Tissue Factor Biomarker Activity (AID 2282997); details: BioMAP 3C HUVEC, tissue factor biomarker readout; actives raise or lower the signal
Outline: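 Tissue factor on primary human umbilical vein endothelium was read by ELISA 24 h after dosing, gain or loss relative to DMSO. Cytotoxicity ran alongside via SRB (0.1%, TCA-fixed, 560 nm).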

[7] = BSK_3C_uPAR: BioMAP Diversity Plus: 3C Assay for Urokinase-type plasminogen activator receptor (uPAR) Biomarker Activity (AID 2282998); details: BioMAP 3C HUVEC, uPAR biomarker ELISA; actives raise or lower the signal
Outline: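 HUVEC primary cells; 24 h post-dose; uPAR by ELISA; gain or loss of signal fitted bidirectionally vs DMSO baseline.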

[8] = BSK_3C_VCAM1: BioMAP Diversity Plus: 3C Assay for Vascular cell adhesion molecule 1 (VCAM1) Biomarker Activity (AID 2282999); details: BioMAP 3C HUVEC, VCAM1 ELISA, cytokine-stimulated; actives raise or lower the signal
Outline: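 HUVEC primary cells, 24 h compound exposure; VCAM-1 by ELISA; gain/loss of signal fitted bidirectionally vs DMSO baseline.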

[9] = BSK_4H_Eotaxin3: BioMAP Diversity Plus: 4H Assay for Eotaxin 3 Biomarker Activity (AID 2283000); details: primary human endothelial cells (HUVEC); actives raise or lower the signal
Outline: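 Human umbilical vein endothelial cells (BSK_4H system) dosed with test chemical; Eotaxin-3 (CCL26) measured by ELISA 24 h after dosing. Bidirectional curve fitting relative to DMSO negative control as baseline.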

Measured: AC50

Myc proto-oncogene protein (Homo sapiens), sequence (P01106 whole entry, looked up, the tested form may be a part): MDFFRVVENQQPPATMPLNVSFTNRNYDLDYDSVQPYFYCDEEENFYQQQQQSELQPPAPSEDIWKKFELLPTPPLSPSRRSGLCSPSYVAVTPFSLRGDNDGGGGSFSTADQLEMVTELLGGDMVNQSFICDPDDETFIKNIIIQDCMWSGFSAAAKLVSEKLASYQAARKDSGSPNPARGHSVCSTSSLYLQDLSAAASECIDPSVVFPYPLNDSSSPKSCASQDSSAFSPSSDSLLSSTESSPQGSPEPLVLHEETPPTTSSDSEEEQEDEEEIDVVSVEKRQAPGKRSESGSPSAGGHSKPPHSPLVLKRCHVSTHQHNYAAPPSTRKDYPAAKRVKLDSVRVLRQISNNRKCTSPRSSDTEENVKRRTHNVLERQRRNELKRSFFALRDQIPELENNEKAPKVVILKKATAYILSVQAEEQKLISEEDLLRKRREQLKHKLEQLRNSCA
Cellular tumor antigen p53 (Homo sapiens), sequence (P04637 whole entry, looked up): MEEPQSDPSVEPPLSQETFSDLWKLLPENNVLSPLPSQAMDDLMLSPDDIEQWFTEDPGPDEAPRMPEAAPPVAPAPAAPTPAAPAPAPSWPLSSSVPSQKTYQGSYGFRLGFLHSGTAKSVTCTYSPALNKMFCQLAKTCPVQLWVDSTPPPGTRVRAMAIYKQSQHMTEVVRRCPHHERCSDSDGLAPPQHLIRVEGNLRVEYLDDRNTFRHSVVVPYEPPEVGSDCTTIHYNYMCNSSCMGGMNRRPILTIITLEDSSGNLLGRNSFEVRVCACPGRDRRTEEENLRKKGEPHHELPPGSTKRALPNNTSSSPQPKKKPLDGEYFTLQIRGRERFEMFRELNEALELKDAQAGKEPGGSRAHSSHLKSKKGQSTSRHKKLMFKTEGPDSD

CN(C)CCCN(C)C
inactive: [1] | [2] | [3] | [4]

CC(=O)OC(C)C
inactive: [1] | [2] | [5] | [3] | [4]

COCCOCCOCCOCCOC
inactive: [1] | [2] | [5] | [3] | [4]

NC(CO)(CO)CO
inactive: [1] | [2] | [5] | [3] | [4]

O=C1CCCCCCCCCCCCCCCO1
inactive: [1] | [2] | [3] | [4]
active: [5] 65.2 µM

Nc1ccc(N)c(Cl)c1
active: [1] 46.6 µM | [2] 33.4 µM | [5] 4.45 µM | [4] 33.4 µM | [8] 7.54 µM and 7.95 µM | [9] 20 µM and 15.1 µM
inactive: [3] | [6] | [7]

CCCCC(CC)CCC(CC(C)C)OS(=O)(=O)O (stereo not drawn)
inactive: [1] | [2] | [3] | [4]
active: [5] 100 µM

CC1(C)O[C@@H]2C[C@H]3[C@@H]4C[C@H](F)C5=CC(=O)C=C[C@]5(C)[C@@]4(F)[C@@H](O)C[C@]3(C)[C@]2(C(=O)CO)O1
inactive: [1] | [2] | [3]

C=C[Si](OC(C)=O)(OC(C)=O)OC(C)=O
inactive: all assays above

[Cl][In]([Cl])[Cl]
inactive: [1] | [2] | [3] | [4]

CCN(CCC#N)c1ccc(N=Nc2c(Cl)cc([N+](=O)[O-])cc2Cl)cc1
inactive: [1] | [2] | [5] | [3] | [4]

c1ccc2c(c1)ccc1cc3c(ccc4ccccc43)cc12
active: [5] 0.12 µM | [6] 15 nM and 41.3 nM | [9] 15 nM and 37.3 nM
inactive: all other assays above

N[C@H]1C(O)O[C@H](CO)[C@H](O)[C@@H]1O (stereo partly drawn)
inactive: [1] | [2] | [5] | [3] | [4]

COC(=O)c1ccccc1OC
inactive: [1] | [2] | [3]

CC(CC=O)c1ccccc1 (stereo not drawn)
inactive: [1] | [2] | [3] | [4]
active: [5] 121 µM

CCCCCCCCCCCCCCCC[n+]1ccccc1
active: [2] 20 µM | [4] 20.4 µM
inactive: [1] | [5] | [3]

O=C1Nc2ccccc2C1(c1ccc(O)cc1)c1ccc(O)cc1
active: [3] 22.4 µM
inactive: [1] | [2]

O=C(Nc1ccccc1)c1ccccc1O
active: [3] 48.3 µM
inactive: [1] | [2] | [5] | [4]

CC(=O)Nc1ccc2c(c1)Cc1cc(NC(C)=O)ccc1-2
inactive: [1] | [2] | [3] | [4]

CC(C)=CCC/C(C)=C\C#N
inactive: [1] | [2] | [3] | [4]

O=Cc1ccc(CO)o1
inactive: [1] | [2] | [3] | [4]

O=C(O)Cc1c(Cl)ccc(Cl)c1Cl
inactive: [1] | [2] | [3] | [4]

CC(C)CC(O)Cc1ccccc1 (stereo not drawn)
active: [5] 41.9 µM
inactive: [1] | [2] | [3] | [4]

c1ccc(-c2ccccn2)nc1
active: [9] 20 µM
inactive: all other assays above

C[Si](C)O[Si](C)(C)O[Si](C)(C)O[Si](C)C
inactive: [1] | [2] | [5] | [3] | [4]

COc1cc(NC(=O)CC(C)=O)c(OC)cc1Cl
inactive: [1] | [2] | [3] | [4]

CC1OC1C1CCC2(C)OC2C1 (stereo not drawn)
active: [5] 100 µM
inactive: all other assays above

C=CC(=O)OCCOC(=O)C=C
active: [3] 26.3 µM | [4] 48 µM
inactive: [1] | [2] | [5]

CC(=O)Oc1ccc(C(C)=O)cc1
inactive: [1] | [2] | [3] | [4]

CCOC(=O)CC
inactive: [1] | [2] | [3] | [4]

c1cc(C(c2ccc(OCC3CO3)cc2)C(c2ccc(OCC3CO3)cc2)c2ccc(OCC3CO3)cc2)ccc1OCC1CO1 (stereo not drawn)
active: [1] 22 µM | [3] 25.6 µM
inactive: [2]

O=CN1CCCCC1
inactive: [1] | [2] | [3] | [4]

CC(=O)[C@@]1(O)CC[C@H]2[C@@H]3C[C@H](C)C4=CC(=O)C=C[C@]4(C)[C@@]3(F)[C@@H](O)C[C@@]21C
inactive: [1] | [2] | [3] | [4]

O=c1c2ccccc2nnn1CCl
inactive: [1] | [2] | [5] | [3] | [4]

Cc1ccc(OC(=O)CC(C)C)cc1
inactive: [1] | [2] | [3]

CCCCCCCCCCCCCCCC[N+](C)(C)CC
active: [2] 8.97 µM | [4] 11.8 µM | [6] 12.1 µM | [7] 0.65 µM | [8] 3.17 µM | [9] 2.24 µM
inactive: [1] | [5] | [3]

COC(=O)c1c(C)cc(O)c(C)c1O
inactive: [1] | [2] | [5] | [3] | [4]

O=C1c2cccc(O)c2C(=O)c2c(O)cc(CO)cc21
inactive: [1] | [2] | [3] | [4]

COc1ccc2nc(N)sc2c1
active: [5] 13.9 µM
not listed: [4]
inactive: all other assays above

c1ccc2c(c1)ccc1ncccc12
active: [2] 26.7 µM | [5] 148 µM | [6] 8 µM | [7] 13.4 µM | [9] 20 µM
inactive: [1] | [3] | [8]
